# PubChem BioAssay (NCI)
# This is part of a sample that, as a whole, favours compounds with a hit. Of some 83,000 tested, about 20% had one in any assay.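 Growth was measured after 48 h exposure to one concentration of compound in 96-well plates. Values under 10 count as active.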 Unmarked numbers belong to inactive results. Calls of active or inactive are those of the source.
# Columns and labels:
# Assay in all cases: NCI-60 one-dose screen, 48 h (100 = growth as untreated, 0 = no growth, -100 = all killed)
# Conditions in all cases: 10 µM unless noted
# [1] = tested on: DU-145 prostate
# [2] = tested on: K-562 leukemia
# [3] = tested on: MALME-3M melanoma
# [4] = tested on: MDA-MB-231 breast
# [5] = tested on: RXF 393 renal
# [6] = tested on: SF-268 CNS
# [7] = tested on: SF-295 CNS
# [8] = tested on: SF-539 CNS
# [9] = tested on: UACC-257 melanoma
# [10] = tested on: M14 melanoma
# [11] = tested on: HCT-15 colon
# [12] = tested on: HT29 colon
# [13] = tested on: SNB-75 CNS
# [14] = tested on: SNB-19 CNS
# [15] = tested on: U251 CNS
# [16] = tested on: PC-3 prostate
# [17] = tested on: SK-MEL-5 melanoma
# [18] = tested on: UACC-62 melanoma
# [19] = tested on: LOX IMVI melanoma
# [20] = tested on: SK-MEL-28 melanoma
SMILES,growth [1],growth [2],growth [3],growth [4],growth [5],growth [6],growth [7],growth [8],growth [9],growth [10],growth [11],growth [12],growth [13],growth [14],growth [15],growth [16],growth [17],growth [18],growth [19],growth [20]
O=C(COc1ccc(/C=C2\Cc3ccc(Cl)cc3C2=O)cc1)Nc1nc2ccccc2s1,115%,86.4%,132%,96%,88.4%,112%,108%,98.9%,105%,103%,106%,116%,88%,98%,97.8%,92%,105%,98.2%,72.8%,108%
N/C(=N\c1nc2ccccc2s1)NC(=O)Nc1cccc2ccccc12,23.2%,9.12% (active),59.7%,52%,-2.29% (active),56.4%,33.3%,-21% (active),67.4%,5.44% (active),18.9%,6.2% (active),5.83% (active),34.8%,14.4%,23.5%,14%,29.2%,41.5%,65.3%
CCOC(=O)c1cn2ncnc(Oc3ccc(NC(=O)NCCN(CC)CC)c(Cl)c3)c2c1C,90.5%,-9.77% (active),22.3%,59.8%,41%,65%,92%,50.7%,-41.7% (active),-64.4% (active),3.71% (active),5.37% (active),89.1%,83.2%,65.2%,66.1%,46.6%,-8.89% (active),-32.7% (active),-77.4% (active)
COc1cc2cc(Oc3ccc(NC(=O)Nc4ccc(Cl)c(C(F)(F)F)c4)cc3)c(C)nc2cc1OCCN1CCOCC1,25.2%,9.9% (active),37.7%,38.4%,43.7%,32.2%,0.751% (active),41.7%,14.1%,19.2%,13.7%,12%,53.3%,24.4%,14.8%,13%,-34.7% (active),29.9%,9.99% (active),42.9%
O=C(N/N=C/[C@H](O)[C@H](O)[C@H](O)CO)c1ccc(NC(=O)c2cccnc2)cc1,111%,105%,108%,94.5%,107%,98.6%,101%,98.5%,99.8%,102%,106%,104%,97.4%,97.7%,105%,96.3%,104%,96.2%,99.1%,112%
c1ccc2cc(C[n+]3ccn(CCCCCCn4cc[n+](Cc5ccc6ccccc6c5)c4)c3)ccc2c1,65.9%,28.3%,11.2%,84.1%,87.4%,55.6%,48.3%,56.3%,61.9%,69.9%,96.4%,22.8%,26.7%,48.8%,34.4%,65.4%,42.3%,50.1%,66.8%,63.4%
Brc1ccc2[nH]cc(-c3nc(-c4c[nH]c5ccncc45)cs3)c2c1,-91.4% (active),-61.5% (active),-83.6% (active),-84.4% (active),-91.8% (active),-65.7% (active),-84.8% (active),-94.9% (active),-23.2% (active),-73.3% (active),-67.8% (active),-63.2% (active),51.9%,-79.5% (active),-83.9% (active),-66.8% (active),-44.1% (active),-79.4% (active),-97.4% (active),-95.6% (active)
O=c1c2cc(F)ccc2sc2c(NCCCNCCO)nc3ccc(F)cc3c12,37.4%,-33.5% (active),85.5%,-7.79% (active),63%,51.8%,98.6%,63.9%,94%,8.53% (active),47.9%,-0.699% (active),54.2%,72.6%,38.4%,50.6%,80.7%,88.6%,-76.7% (active),94%
